POLH inh = qHTS for Inhibitors of Polymerase Eta; hit rate 1.2% among 390,000; Potency, µM (series often up to 114 µM), actives largely listed as inhibitors; DNA polymerase eta (Homo sapiens), Q9Y253; recombinant Pol eta, fluorescent DNA replication assay
Target sequence (Q9Y253 whole entry, looked up): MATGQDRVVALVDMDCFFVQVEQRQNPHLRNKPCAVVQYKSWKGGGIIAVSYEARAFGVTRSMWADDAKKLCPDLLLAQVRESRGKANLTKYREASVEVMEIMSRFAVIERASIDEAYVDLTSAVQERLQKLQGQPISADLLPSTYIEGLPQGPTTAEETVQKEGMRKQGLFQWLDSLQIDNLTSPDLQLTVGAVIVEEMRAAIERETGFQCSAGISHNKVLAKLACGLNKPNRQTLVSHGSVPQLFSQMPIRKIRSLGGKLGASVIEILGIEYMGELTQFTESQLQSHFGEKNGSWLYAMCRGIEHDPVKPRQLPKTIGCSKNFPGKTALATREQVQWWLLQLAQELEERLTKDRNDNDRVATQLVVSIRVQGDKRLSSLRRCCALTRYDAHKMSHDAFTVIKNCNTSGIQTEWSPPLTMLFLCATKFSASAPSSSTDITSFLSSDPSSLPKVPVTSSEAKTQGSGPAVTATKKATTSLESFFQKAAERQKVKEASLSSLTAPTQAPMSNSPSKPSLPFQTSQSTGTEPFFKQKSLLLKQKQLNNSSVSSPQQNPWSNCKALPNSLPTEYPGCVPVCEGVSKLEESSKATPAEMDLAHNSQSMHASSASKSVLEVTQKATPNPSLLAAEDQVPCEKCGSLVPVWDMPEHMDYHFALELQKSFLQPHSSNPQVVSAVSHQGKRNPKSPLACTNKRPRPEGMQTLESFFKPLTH
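Pol eta (10 nM) was preincubated with compounds for 15 min at room temperature, after which fluorescent replication substrate (50 nM final) was added to start the reaction. Fluorescence was read kinetically at 0 and 10 min.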
KAT2A inh = qHTS Assay for Inhibitors of GCN5L2 | Histone acetyltransferase KAT2A (Homo sapiens), Q92830 | GCN5L2 HAT assay, ThioGlo1 CoA-SH fluorescence | Potency, µM (top dose mostly 58.9 µM), hits mostly inhibitors | hit rate 0.21% among 390,000
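ThioGlo1-coupled HAT assay: 20nM GCN5L2, 70uM acetyl-CoA, 75uM H3(1-25) peptide, pH 7.5. Fluorescence read at 340/540nm at start and after 20 min at room temperature.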
Pol kappa inh = qHTS for Inhibitors of Polymerase Kappa | DNA polymerase kappa (Homo sapiens), Q9UBT6 | hit rate 0.53% among 400,000 | purified Pol kappa, fluorescent DNA synthesis assay, 10 min | Potency, µM (highest dose often 107 µM), actives largely listed as inhibitors
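Here, compound and 10 nM enzyme are combined for 15 min at room temperature; adding 50 nM substrate (final) starts DNA synthesis, tracked by fluorescence at 0 and 10 min against buffer-only wells.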
POLI inh = qHTS for Inhibitors of Polymerase Iota; DNA polymerase iota (Homo sapiens), Q9UNA4; hit rate 1% among 390,000; AID 588590, 2011; Pol iota fluorescent replication assay, 10 min; Potency, µM (titrated, usually from 115 µM), usual class: inhibitors
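Fluorescent replication assay read twice, at 0 min and 10 min after adding 50 nM (final) substrate. Enzyme (10 nM) and compounds were first incubated 15 min at room temperature; enzyme-free buffer wells were negative controls.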
GLS inhibitor = qHTS for Inhibitors of Glutaminase (GLS). Glutaminase kidney isoform, mitochondrial (Homo sapiens), O94925. GLS enzymatic activity, qHTS titration. Potency, µM (titrated, usually from 45.5 µM), hits mostly inhibitors. hit rate 0.21% among 410,000. AID 624170, 2012
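Compounds were pin-transferred onto hKGA, after which L-glutamine (1 mM solution) and a detection mix of glutamate oxidase, HRP and Amplex Red were added. Initial and 30 min RT fluorescence reads were collected.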
Pol beta inh = qHTS Assay for Inhibitors of DNA Polymerase Beta. Pol beta primer extension/strand displacement, fluorescence kinetic. Potency, µM (series often up to 114 µM), most hits filed as inhibitors. P06746. AID 485314, 2010. hit rate 1.3% among 340,000
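Enzyme-only controls used 10 nM Pol beta; buffer lacking enzyme served as negative control. Compound preincubated 15 min, then 50 nM substrate added; 0 and 10 min reads at room temperature.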
Of the large screens only hits and unclear results are named; the others gave an inactive call; ! = a repeat was not active. Hits are enriched below; roughly 2.4% of the tested compounds scored in any of these assays. The call rests on the fitted dose curve; in most records, active means well fitted inhibition curve with a large enough effect; inconclusive means small, poorly fitted or top-dose-only effect, or another doubt; inactive means no such curve, though single readings can be large or run the other way.

CC[C@H](C)[C@H](NC(=O)[C@H](CO)NC(=O)[C@H](CC(C)C)NC(=O)[C@@H]1CCCN1C(=O)[C@@H]1CCCN1C(=O)[C@H](CC(=O)O)NC(=O)[C@@H](N)CC(=O)O)C(=O)N[C@@H](CC(=O)O)C(=O)N[C@@H](CC(C)C)C(=O)N[C@H](C(=O)N[C@@H](Cc1ccccc1)C(=O)N[C@@H](Cc1cnc[nH]1)C(=O)N[C@@H](CC(C)C)C(=O)N[C@@H](CC(C)C)C(=O)N[C@@H](CCCNC(=N)N)C(=O)N[C@H](C(=O)N[C@@H](CC(C)C)C(=O)N[C@@H](CC(C)C)C(=O)N[C@@H](CCC(=O)O)C(=O)N[C@@H](CC(C)C)C(=O)N[C@@H](C)C(=O)N[C@@H](CCCNC(=N)N)C(=O)N[C@H](C(=O)N[C@@H](CCC(N)=O)C(=O)N[C@@H](CO)C(=O)N[C@@H](CCC(N)=O)C(=O)N[C@@H](CCCNC(=N)N)C(=O)N[C@@H](CCC(=O)O)C(=O)N[C@@H](CCCNC(=N)N)C(=O)N[C@@H](C)C(=O)N[C@@H](CCC(=O)O)C(=O)N[C@@H](CCC(N)=O)C(=O)N[C@@H](CC(N)=O)C(=O)N[C@@H](CCCNC(=N)N)C(=O)N[C@H](C(=O)N[C@H](C(=O)N[C@@H](Cc1ccccc1)C(=O)N[C@@H](CC(=O)O)C(=O)N[C@@H](CO)C(=O)N[C@H](C(N)=O)C(C)C)[C@@H](C)CC)[C@@H](C)CC)[C@@H](C)O)[C@@H](C)O)[C@@H](C)O	none (no result: POLH inh, POLI inh, GLS inhibitor, Pol beta inh)
O=C(COC(=O)c1cc(NS(=O)(=O)c2cccs2)ccc1O)Nc1cc(Cl)ccc1Cl	none
Cc1cc(-n2nnc3ccccc32)nc2ccccc12	POLI inh 89µM
COc1ccc(C(=O)Nc2ccc(C(=O)OCc3cc(=O)n4nc(C5CC5)sc4n3)cc2)cc1	POLI inh inconclusive, GLS inhibitor inconclusive, Pol beta inh inconclusive
O=S(=O)(Nc1cccc2cccnc12)C1CC1	none (no result: POLH inh, KAT2A inh, GLS inhibitor, Pol beta inh)
Cc1ccc(C(=O)Nc2ccc3oc(-c4ccccc4C)nc3c2)cc1	none (no result: POLH inh)
CCOC(=O)c1scc(-c2ccc(C)cc2)c1S(=O)(=O)Nc1ccc(OC)c(Cl)c1	none
CC1O[C@@H](OC2C(COC3OC(CO)C(O)[C@H](O)C3O)OC(OC3CC[C@]4(C)C(CC[C@@]5(C)[C@@H]4CC=C4[C@@H]6CC(C)(C)CC[C@]6(CO)C(O)C[C@]45C)C3(C)C)C(O)C2O)C(O)C(O)C1O (stereo partly specified)	none (no result: Pol beta inh)
CC(=O)c1cc(-c2ccccc2)n(CCC(=O)Nc2nc3c(C)cccc3s2)c1C	none
CCOC(=O)C1=C(COc2ccccc2)NC(=O)NC1c1cccc([N+](=O)[O-])c1 (stereo unspecified)	POLI inh 40µM
O=C(c1ccc(OCc2cn3ccccc3n2)cc1)N1CCN(S(=O)(=O)c2ccccc2F)CC1	POLH inh inconclusive, POLI inh 79µM (no result: Pol beta inh)
COc1ccccc1CNC(=O)COC(=O)c1cc(S(=O)(=O)N2CCOCC2)ccc1Cl	none (no result: Pol beta inh)
Cc1ccc(C)n1C(CC(=O)O)c1ccc(C#N)cc1 (stereo unspecified)	POLH inh 22µM, Pol kappa inh 79µM, POLI inh 50µM
CC(O)C1CCC2C3CCC4CC(O)CCC4(C)C3CCC12C (stereo unspecified)	none (no result: POLH inh, POLI inh, Pol beta inh)
CC1C/C(=C\c2cccnc2)C(=O)/C(=C/c2cccnc2)C1 (stereo unspecified)	POLH inh 20µM, POLI inh 16µM
O=[N+]([O-])c1ccc(Cl)c(S(=O)(=O)/N=C(/Sc2ccc(Br)cc2)c2ccccc2)c1	none (no result: POLH inh, KAT2A inh, GLS inhibitor, Pol beta inh)
Cc1ccc2c(c1)c(CC(NC(=O)c1ccccc1Oc1ccccc1)C(=O)O)cn2C(=O)OCc1ccccc1 (stereo unspecified)	KAT2A inh 10µM, Pol kappa inh inconclusive (no result: POLH inh, POLI inh, GLS inhibitor, Pol beta inh)
Cc1cc(/C(N)=N/OC(=O)c2cccc(Cl)c2)no1	Pol beta inh 89µM
O=C1C=C(O)CC(c2cccs2)C1 (stereo unspecified)	POLI inh inconclusive, Pol beta inh 28.2µM
COc1ccc2[nH]c(=O)c(C(=O)O)cc2c1	Pol beta inh inconclusive
COC(=O)[C@@H]1CCCN1S(=O)(=O)Cc1ccccc1	none (no result: POLH inh, KAT2A inh, GLS inhibitor, Pol beta inh)
CC(NC(=O)/C(C#N)=C/c1ccc([N+](=O)[O-])o1)c1ccccc1 (stereo unspecified)	POLH inh 50.1µM, POLI inh 20µM, Pol beta inh 39.8µM
COc1cc(Br)c(CC(=O)NO)cc1OC	none (no result: POLH inh, KAT2A inh, GLS inhibitor, Pol beta inh)
CN(C)c1c(Cl)cc(/C=C/c2ccnc3ccccc23)cc1Br	POLI inh inconclusive (no result: POLH inh, KAT2A inh, GLS inhibitor, Pol beta inh)
CCc1cc(=O)oc2cc(C)cc(OCC(=O)N[C@@H](CSCc3ccccc3)C(=O)O)c12	none
Cc1ccc(-c2cc(C(=O)Nc3ccccc3C(N)=O)c3ccccc3n2)o1	POLH inh 50µM, POLI inh inconclusive (no result: KAT2A inh, Pol beta inh)
COc1ccc(NC(=O)c2cc(-c3ccc(C)o3)nc3ccccc23)cc1OC	POLH inh inconclusive, Pol kappa inh inconclusive, POLI inh inconclusive, Pol beta inh 35µM
Cc1onc(-c2ccccc2Cl)c1C(=O)Nc1nnc(C2CCCCC2)s1	none (no result: POLH inh, KAT2A inh, GLS inhibitor, Pol beta inh)
CNS(=O)(=O)c1cc(N)ccc1C	none
Cc1ccc(CN(Cc2cc3cc4c(cc3[nH]c2=O)OCCO4)Cc2nnnn2Cc2ccco2)cc1	POLH inh inconclusive, KAT2A inh inconclusive, Pol kappa inh 70.8µM, POLI inh 20µM, Pol beta inh 28.2µM
